How the values were obtained:
[1] = molecular target: Leukocyte tyrosine kinase receptor (Homo sapiens) (UniProt P29376); settings: at 1 µM;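 also: each value is the mean inhibition of LTK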
[2] = molecular target: Tyrosine-protein kinase Lyn (Homo sapiens) (UniProt P07948); settings: at 0.1 µM
[3] = molecular target: Tyrosine-protein kinase Lyn (Homo sapiens) (UniProt P07948); settings: at 1 µM
[4] = molecular target: Tyrosine-protein kinase Lyn (Homo sapiens) (UniProt P07948); settings: at 0.1 µM; remark: listed apart in the source
[5] = molecular target: Tyrosine-protein kinase Lyn (Homo sapiens) (UniProt P07948); settings: at 1 µM; remark: listed apart in the source
[6] = molecular target: T1, Tyrosine-protein kinase Mer (Homo sapiens) (UniProt Q12866); settings: at 0.1 µM
T1 sequence (whole entry): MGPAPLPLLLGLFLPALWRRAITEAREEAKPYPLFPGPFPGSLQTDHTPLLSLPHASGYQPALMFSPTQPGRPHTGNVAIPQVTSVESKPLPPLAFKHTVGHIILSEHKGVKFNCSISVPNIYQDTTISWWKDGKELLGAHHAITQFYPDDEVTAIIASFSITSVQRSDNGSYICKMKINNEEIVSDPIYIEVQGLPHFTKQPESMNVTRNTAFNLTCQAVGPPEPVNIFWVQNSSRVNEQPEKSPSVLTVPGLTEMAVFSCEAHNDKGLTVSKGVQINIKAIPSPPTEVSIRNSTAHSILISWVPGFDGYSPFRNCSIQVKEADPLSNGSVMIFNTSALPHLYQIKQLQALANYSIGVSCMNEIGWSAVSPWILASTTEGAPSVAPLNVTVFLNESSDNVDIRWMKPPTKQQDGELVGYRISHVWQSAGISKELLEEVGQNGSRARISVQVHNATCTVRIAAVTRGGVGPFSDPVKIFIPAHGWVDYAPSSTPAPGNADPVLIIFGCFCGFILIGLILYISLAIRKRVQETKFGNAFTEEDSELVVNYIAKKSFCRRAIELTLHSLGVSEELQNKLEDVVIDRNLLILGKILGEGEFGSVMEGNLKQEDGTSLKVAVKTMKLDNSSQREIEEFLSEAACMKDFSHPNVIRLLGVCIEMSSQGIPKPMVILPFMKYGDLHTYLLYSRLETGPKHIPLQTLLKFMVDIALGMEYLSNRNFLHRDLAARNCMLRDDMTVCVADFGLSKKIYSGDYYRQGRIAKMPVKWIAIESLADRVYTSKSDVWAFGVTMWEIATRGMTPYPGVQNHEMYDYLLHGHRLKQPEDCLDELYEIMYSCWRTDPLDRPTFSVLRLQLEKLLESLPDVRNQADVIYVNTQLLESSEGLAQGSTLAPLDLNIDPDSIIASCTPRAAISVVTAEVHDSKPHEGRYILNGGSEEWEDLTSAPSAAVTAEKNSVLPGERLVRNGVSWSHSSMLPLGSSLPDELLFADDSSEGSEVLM

[7] = molecular target: T1, Tyrosine-protein kinase Mer (Homo sapiens); settings: at 1 µM
[8] = molecular target: Hepatocyte growth factor receptor (Homo sapiens) (UniProt P08581); settings: at 0.1 µM
Chain of Hepatocyte growth factor receptor (Homo sapiens) (P08581 whole entry): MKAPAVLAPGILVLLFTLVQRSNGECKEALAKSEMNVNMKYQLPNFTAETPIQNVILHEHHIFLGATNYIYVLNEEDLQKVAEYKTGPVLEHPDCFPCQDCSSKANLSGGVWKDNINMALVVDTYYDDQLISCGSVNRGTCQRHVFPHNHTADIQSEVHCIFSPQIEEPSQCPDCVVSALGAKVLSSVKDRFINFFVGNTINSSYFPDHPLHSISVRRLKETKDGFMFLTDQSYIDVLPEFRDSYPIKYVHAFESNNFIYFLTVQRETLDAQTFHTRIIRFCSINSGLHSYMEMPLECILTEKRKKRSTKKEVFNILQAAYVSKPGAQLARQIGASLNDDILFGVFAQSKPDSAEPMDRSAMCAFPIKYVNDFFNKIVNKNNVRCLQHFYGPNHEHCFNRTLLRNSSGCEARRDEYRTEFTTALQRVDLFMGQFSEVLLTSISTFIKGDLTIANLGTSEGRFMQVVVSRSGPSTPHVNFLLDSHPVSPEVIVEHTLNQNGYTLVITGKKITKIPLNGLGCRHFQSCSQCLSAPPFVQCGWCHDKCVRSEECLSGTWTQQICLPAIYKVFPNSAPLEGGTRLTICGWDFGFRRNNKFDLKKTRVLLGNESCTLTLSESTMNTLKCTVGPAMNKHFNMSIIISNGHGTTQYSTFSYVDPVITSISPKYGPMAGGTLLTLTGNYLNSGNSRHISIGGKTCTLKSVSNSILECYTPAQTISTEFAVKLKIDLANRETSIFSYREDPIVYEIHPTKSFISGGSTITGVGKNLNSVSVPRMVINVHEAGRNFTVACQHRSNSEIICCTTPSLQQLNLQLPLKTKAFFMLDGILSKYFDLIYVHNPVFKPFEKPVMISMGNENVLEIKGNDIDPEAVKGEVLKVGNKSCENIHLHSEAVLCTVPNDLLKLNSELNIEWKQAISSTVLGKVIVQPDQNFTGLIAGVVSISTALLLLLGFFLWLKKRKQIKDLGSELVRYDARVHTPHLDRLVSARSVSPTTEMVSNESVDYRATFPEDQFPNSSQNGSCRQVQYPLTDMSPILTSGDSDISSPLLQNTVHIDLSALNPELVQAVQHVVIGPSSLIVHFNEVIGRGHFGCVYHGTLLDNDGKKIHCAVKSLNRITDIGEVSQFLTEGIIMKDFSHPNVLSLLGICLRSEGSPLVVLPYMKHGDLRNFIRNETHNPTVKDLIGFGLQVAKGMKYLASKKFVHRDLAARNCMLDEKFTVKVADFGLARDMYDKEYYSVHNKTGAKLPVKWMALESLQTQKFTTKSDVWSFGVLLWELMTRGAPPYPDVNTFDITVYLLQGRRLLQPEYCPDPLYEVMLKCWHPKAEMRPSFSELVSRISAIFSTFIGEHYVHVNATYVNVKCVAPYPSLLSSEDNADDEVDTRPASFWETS

[9] = molecular target: Hepatocyte growth factor receptor (Homo sapiens) (UniProt P08581); settings: at 1 µM
[10] = molecular target: T2, Muscle, skeletal receptor tyrosine-protein kinase (Homo sapiens) (UniProt O15146); settings: at 0.1 µM
T2 sequence (whole entry): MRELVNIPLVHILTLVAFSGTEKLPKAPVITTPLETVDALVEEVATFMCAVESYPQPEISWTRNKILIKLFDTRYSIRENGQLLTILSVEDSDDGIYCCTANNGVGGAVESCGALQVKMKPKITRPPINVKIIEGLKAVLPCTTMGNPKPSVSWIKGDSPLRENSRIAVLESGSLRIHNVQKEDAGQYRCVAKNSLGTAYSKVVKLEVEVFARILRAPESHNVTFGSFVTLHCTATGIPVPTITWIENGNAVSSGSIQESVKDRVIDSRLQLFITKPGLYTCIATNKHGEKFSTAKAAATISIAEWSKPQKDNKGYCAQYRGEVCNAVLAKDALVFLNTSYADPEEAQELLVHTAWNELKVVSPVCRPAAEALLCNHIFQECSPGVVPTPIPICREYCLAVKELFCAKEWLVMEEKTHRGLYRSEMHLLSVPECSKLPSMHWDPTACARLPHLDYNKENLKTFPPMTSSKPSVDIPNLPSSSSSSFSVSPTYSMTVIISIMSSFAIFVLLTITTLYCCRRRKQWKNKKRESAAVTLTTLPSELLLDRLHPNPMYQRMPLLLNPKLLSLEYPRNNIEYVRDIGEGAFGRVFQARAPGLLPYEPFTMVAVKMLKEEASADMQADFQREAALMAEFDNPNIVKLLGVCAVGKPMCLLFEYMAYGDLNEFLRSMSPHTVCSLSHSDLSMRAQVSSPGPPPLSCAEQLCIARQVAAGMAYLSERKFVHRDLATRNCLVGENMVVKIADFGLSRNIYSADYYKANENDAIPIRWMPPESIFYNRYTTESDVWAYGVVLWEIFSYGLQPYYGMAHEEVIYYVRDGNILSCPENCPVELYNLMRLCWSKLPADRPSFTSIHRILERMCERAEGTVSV

[11] = molecular target: T2, Muscle, skeletal receptor tyrosine-protein kinase (Homo sapiens); settings: at 1 µM
[12] = molecular target: Platelet-derived growth factor receptor alpha (Homo sapiens) (UniProt P16234); settings: at 0.1 µM
Chain of Platelet-derived growth factor receptor alpha (Homo sapiens) (P16234 whole entry): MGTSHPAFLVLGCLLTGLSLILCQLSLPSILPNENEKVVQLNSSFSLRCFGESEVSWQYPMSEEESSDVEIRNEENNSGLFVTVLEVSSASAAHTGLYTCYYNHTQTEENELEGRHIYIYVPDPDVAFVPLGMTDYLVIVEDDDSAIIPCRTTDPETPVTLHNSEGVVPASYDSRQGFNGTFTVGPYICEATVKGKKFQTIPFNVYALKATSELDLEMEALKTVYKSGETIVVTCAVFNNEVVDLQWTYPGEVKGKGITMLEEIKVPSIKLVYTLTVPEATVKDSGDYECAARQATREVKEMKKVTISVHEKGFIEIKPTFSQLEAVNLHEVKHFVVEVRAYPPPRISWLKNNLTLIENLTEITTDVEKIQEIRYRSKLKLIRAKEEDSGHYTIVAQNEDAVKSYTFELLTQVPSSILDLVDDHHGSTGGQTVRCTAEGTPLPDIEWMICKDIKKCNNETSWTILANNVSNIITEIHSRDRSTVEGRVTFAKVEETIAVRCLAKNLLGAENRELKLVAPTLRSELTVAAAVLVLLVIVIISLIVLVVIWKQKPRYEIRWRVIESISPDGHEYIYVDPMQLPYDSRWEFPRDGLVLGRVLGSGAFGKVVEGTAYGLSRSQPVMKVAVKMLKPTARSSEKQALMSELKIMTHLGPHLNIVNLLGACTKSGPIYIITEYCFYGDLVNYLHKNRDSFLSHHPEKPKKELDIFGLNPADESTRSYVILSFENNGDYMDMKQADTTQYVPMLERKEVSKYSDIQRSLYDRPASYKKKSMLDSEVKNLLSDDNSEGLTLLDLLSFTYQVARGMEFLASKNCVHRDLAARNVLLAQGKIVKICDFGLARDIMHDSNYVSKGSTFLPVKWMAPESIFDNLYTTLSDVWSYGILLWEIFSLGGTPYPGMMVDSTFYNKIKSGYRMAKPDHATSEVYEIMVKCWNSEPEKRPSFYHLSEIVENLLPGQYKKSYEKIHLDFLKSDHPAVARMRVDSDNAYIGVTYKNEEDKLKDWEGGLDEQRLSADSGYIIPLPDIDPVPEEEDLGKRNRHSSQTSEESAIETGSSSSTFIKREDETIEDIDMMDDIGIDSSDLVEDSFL

[13] = molecular target: Platelet-derived growth factor receptor alpha (Homo sapiens) (UniProt P16234); settings: at 1 µM
[14] = system: Platelet-derived growth factor receptor alpha (Homo sapiens), P16234 [D842V]; settings: at 0.1 µM
Chain of Platelet-derived growth factor receptor alpha (Homo sapiens), P16234 [D842V] (P16234 whole entry D842V): as the sequence (P16234 whole entry) above, with D842V counted along it

[15] = system: Platelet-derived growth factor receptor alpha (Homo sapiens), P16234 [D842V]; settings: at 1 µM
[16] = system: Platelet-derived growth factor receptor alpha (Homo sapiens), P16234 [T674I]; settings: at 0.1 µM
[17] = system: Platelet-derived growth factor receptor alpha (Homo sapiens), P16234 [T674I]; settings: at 1 µM
[18] = system: Platelet-derived growth factor receptor alpha (Homo sapiens), P16234 [V561D]; settings: at 0.1 µM
[19] = system: Platelet-derived growth factor receptor alpha (Homo sapiens), P16234 [V561D]; settings: at 1 µM
[20] = molecular target: Platelet-derived growth factor receptor beta (Homo sapiens) (UniProt P09619); settings: at 0.1 µM;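 also: reported value is the mean percent inhibition of the kinase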

Chain of Tyrosine-protein kinase Lyn (Homo sapiens) (P07948 2-512 limits assumed): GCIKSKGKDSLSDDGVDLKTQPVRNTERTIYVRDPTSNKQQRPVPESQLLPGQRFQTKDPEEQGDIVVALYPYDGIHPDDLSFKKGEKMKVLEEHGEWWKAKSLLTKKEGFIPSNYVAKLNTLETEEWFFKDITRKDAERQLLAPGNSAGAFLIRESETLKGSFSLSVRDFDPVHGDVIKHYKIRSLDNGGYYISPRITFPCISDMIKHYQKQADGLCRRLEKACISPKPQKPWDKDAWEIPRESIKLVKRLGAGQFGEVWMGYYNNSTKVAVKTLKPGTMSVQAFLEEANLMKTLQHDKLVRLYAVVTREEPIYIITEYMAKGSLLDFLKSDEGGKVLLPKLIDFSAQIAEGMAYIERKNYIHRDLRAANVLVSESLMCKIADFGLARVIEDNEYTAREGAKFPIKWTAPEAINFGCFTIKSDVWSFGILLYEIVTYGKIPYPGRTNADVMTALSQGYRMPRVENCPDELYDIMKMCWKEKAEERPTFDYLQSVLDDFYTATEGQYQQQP
Chain of Leukocyte tyrosine kinase receptor (Homo sapiens) (P29376 whole entry): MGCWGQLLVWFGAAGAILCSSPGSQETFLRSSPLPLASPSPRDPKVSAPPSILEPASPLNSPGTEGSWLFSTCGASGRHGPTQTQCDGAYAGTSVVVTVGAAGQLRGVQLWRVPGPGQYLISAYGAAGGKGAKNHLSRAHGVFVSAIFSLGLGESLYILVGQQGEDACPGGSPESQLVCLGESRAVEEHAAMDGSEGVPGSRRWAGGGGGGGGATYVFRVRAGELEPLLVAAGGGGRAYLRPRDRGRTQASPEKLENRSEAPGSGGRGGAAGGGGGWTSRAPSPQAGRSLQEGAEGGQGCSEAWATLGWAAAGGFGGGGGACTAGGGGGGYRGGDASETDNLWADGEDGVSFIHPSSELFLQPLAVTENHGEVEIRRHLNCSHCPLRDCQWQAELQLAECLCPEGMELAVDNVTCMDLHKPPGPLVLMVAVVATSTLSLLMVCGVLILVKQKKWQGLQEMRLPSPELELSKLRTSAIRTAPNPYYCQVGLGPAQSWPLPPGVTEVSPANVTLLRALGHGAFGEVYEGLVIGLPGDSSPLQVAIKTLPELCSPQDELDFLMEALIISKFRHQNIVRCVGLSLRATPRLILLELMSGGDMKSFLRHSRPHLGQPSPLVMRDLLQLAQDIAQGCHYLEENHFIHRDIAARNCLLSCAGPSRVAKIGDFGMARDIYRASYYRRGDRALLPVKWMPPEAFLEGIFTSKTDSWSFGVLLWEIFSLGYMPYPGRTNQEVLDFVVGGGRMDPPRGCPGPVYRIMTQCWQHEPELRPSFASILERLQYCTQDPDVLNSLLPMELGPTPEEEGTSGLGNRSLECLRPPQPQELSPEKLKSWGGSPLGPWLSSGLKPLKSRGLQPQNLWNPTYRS

SMILES | inhibition [1] [%] | inhibition [2] [%] | inhibition [3] [%] | inhibition [4] [%] | inhibition [5] [%] | inhibition [6] [%] | inhibition [7] [%] | inhibition [8] [%] | inhibition [9] [%] | inhibition [10] [%] | inhibition [11] [%] | inhibition [12] [%] | inhibition [13] [%] | inhibition [14] [%] | inhibition [15] [%] | inhibition [16] [%] | inhibition [17] [%] | inhibition [18] [%] | inhibition [19] [%] | inhibition [20] [%]
COc1ccc(-c2cc3c(N)ncnc3o2)cc1 | 0.01 | -0.81 | 3.66 | 1.13 | 3.28 | 0.56 | 2.01 | -2.37 | 0.32 | -1.04 | 2.3 | -1.4 | 16.5 | 2.85 | 9.77 | 1.44 | 4.01 | 3.4 | 19.1 | 1.93
NS(=O)(=O)c1ccc(N/N=C2\C(=O)Nc3ccc4ncccc4c32)cc1 | 10.1 | 8.74 | 44.3 | 6.92 | 40 | 1.59 | 17.5 | 4.71 | 19.4 | 11.3 | 49.5 | 58.9 | 82.2 | 63.4 | 92.3 | 16.7 | 73.6 | 54.5 | 92.4 | 63.2
CCCN(CCS(C)(=O)=O)Cc1ccc(-c2ccc3ncnc(Nc4ccc(OCc5cccc(F)c5)c(Cl)c4)c3c2)o1 | 5.18 | 4.64 | 7.93 | 2.71 | 6.38 | 4.13 | 7.18 | 2.91 | 5.26 | 3.54 | 2.34 | 7.21 | 16.2 | 3.62 | 5.72 | 4.68 | 4.67 | 2.84 | 7.4 | 3.14
FC(F)(F)c1cccc(-c2nn3ncccc3c2-c2ccnc(Nc3ccc4c(c3)OCCO4)n2)c1 | 1.73 | 7.06 | 39.5 | 5.18 | 33.9 | 4.3 | 40 | 7.83 | 5.36 | 1.28 | 2.21 | 5.63 | 15.1 | 3.38 | 5.8 | 2.79 | 3.91 | 1.96 | 15.8 | 6.05
COC(=O)Nc1nc2ccc(S(=O)(=O)c3ccc(NC(=O)Nc4cc(C(F)(F)F)ccc4F)cc3)cc2[nH]1 | 0.53 | 3.86 | 3.43 | 1.56 | 3.05 | 0.88 | 4.05 | -2.38 | 0.66 | 2.5 | 4.85 | 2.65 | 4.3 | 3.19 | 0.61 | 3.85 | 2.62 | 2.98 | 3.2 | 5.73
CNC(=O)c1cccc(C#Cc2cncnc2Nc2ccc(OCc3cccc(F)c3)c(Cl)c2)c1 | 0.16 | 3.69 | 5.89 | 2.02 | 2.83 | 1.54 | 2.26 | 3.13 | 5.11 | -0.28 | -1.15 | 5.17 | 17.4 | -0.74 | 2.9 | 1.03 | 2.59 | 0.66 | 4.6 | 4.41
c1ccc(-c2nc3n(c2-c2ccc4c(c2)OCO4)CCC3)nc1 | 0.36 | 1.78 | 2.26 | 0.94 | 0.92 | 1.83 | 0.66 | 2.27 | -1.42 | 0.55 | 2.2 | 3.23 | 7.15 | 3.87 | 2.04 | 2.77 | 2.15 | 2.48 | 2.33 | 3.66
CCc1nn2ncccc2c1-c1ccnc(NC2CC2)n1 | 3.47 | 2.13 | 2.84 | 2.22 | 3.39 | 3.92 | 4.58 | 6.93 | 4.86 | 1.52 | 3.55 | 4.59 | 8.05 | 1.28 | 5.3 | 4.48 | 5.6 | 3.69 | 5.92 | 4.03
COc1ccc2c(-c3ccnc(Nc4cccc(OC(F)(F)F)c4)n3)cnn2n1 | 4.46 | 7.95 | 9.21 | 3.18 | 7.1 | 1.44 | 2.89 | 4.94 | 15.7 | 5.85 | 11.5 | 9.71 | 30.5 | -0.9 | 13.4 | 7.01 | 9.76 | 5.14 | 19.4 | 4.02
CCCN1CCC(c2ccc(Nc3nc(Nc4cc(F)ccc4C(N)=O)c4cc[nH]c4n3)c(OC)c2)CC1 | 95 | 6.55 | 11.2 | 4.92 | 7.3 | 2.18 | 20 | 8.25 | 22.9 | 4.34 | 15 | 8.78 | 46.5 | 6.28 | 43.8 | 4.13 | 9.42 | 8.22 | 36.4 | 10.4
Nc1nc(-c2cccc(Cl)c2)c(-c2ccc3ncccc3n2)s1 | 6.22 | 7.27 | 16.1 | 5.14 | 13.2 | 2.09 | 7.21 | 6.65 | 7.33 | 2.01 | 2.14 | 8.04 | 28.3 | 8.3 | 40.8 | 5.77 | 9.67 | 9.61 | 26.7 | 5.64
CS(=O)(=O)CCNCc1ccc(-c2ccc3ncnc(Nc4ccc(OCc5ccccc5)c(C(F)(F)F)c4)c3c2)o1 | 3.64 | 4.35 | 10.4 | 2.65 | 2.28 | -0.65 | 1.81 | 0.49 | 5.8 | 1.44 | -0.25 | 6.22 | 7.17 | 2.98 | 2.15 | 3.58 | 5.04 | 3.38 | 1.15 | 1.55
COc1ccc(-c2cc(-c3c[nH]nc3-c3ccccn3)ccn2)cc1 | 5.89 | 6.64 | 15.2 | 3.87 | 11.2 | 1.3 | 2.69 | 8.94 | 3.52 | 3.4 | 4.1 | 13.7 | 42.1 | 14.9 | 58.7 | 7.15 | 9.53 | 11.1 | 40.6 | 7.26

Source: ChEMBL document CHEMBL1961873, “Compounds: GSK PKIS; Assays: Nanosyn kinase panel” (2012)
